The campaign covered roughly 68,000 compounds. About 2,700 (4%) showed an effect of 50% or more. Shown is part of a subset that was picked to be rich in strong results.
Test system: Plasmodium berghei
Assay: Screen against P. berghei liver stage (PbLuc), transformed with Luciferase, at 2uM
Format: functional, HepG2
Conditions: tested at 2 uM

| SMILES | INHIBITION |
| --- | --- |
| CCC[C@H]1CN(S(=O)(=O)c2ccc(-c3c(C)noc3C)s2)C[C@@H]1N | 29.53% |
| CC(C)N(CCNC(=O)c1ccc(S(=O)(=O)NC2CC2)cc1)C(C)C | 58.12% |
| CN1C(=O)CCC12CCC(NC(=O)NCc1cccnc1)CC2 (centres undefined) | -14.64% |
| O=C(c1cc(C2CC2)[nH]n1)N1CCN(Cc2ccc(Cl)cc2)CC1 | 59.99% |
| CCn1c(C)cc(C(=O)N2CCC(Nc3cccnn3)CC2)c1C | 56.58% |
| CCN(CC)S(=O)(=O)N1CC[C@H](c2ccccc2)[C@H]2NCCCC[C@H]21 | 39.99% |
| Cc1cnn(CC2CCCN2C(=O)c2cnc3n[nH]c(C)c3c2)c1 (centres undefined) | -27.31% |
| COc1cccc2c1OCC(CNC(=O)Cc1cnccn1)C2 (centres undefined) | -20.89% |
| Cc1cccc(N2CCC3(CCCN(C(=O)c4cccnc4)C3)C2)n1 (centres undefined) | -37.2% |
| CCn1ccnc1CN1CCN(C(C)C(=O)NCc2ccco2)CC1 (centres undefined) | -17.18% |
| O=C(CN1CC(c2ccccc2)CC1=O)NCc1cc2n(n1)CCNC2 (centres undefined) | 66.18% |
| CN1CCNC(=O)C12CCN(Cc1ccco1)CC2 | 27.42% |
| O=C(c1cnc(O)cc1O)N1CCCC(CCc2ccccc2F)C1 (centres undefined) | 29.41% |
| CC(C)c1nc(C2CCCN2Cc2ccno2)no1 (centres undefined) | -9.3% |
| CCc1nc(CN2CCN(C(C)c3nc(C4CC4)no3)CC2)no1 (centres undefined) | 13.91% |
| CCC[C@H]1CN(S(=O)(=O)c2ccccc2)C[C@@H]1N | 24.12% |
| CC(C)c1ccc(OCCC(=O)N2CCCN(C(N)=O)CC2)cc1 | 19.71% |
| Cn1cc(N2C(=O)CC[C@@H]3[C@H]2CCN3CC2CCOCC2)cn1 | 50.17% |
| Cc1cccc(CN2CCC3(CCC(C(=O)N(C)C)O3)CC2)n1 (centres undefined) | 58.4% |
| CC/C=C(/C)C(=O)NS(=O)(=O)c1ccc(C#N)cc1C(F)(F)F | 6.08% |
| CN(C)c1cc2c(nn1)CCN(C(=O)c1cc3c(s1)CCOC3)C2 | 56.05% |
| CC(=O)N1CCN(C(=O)C[C@@H]2C[C@@H](C(C)C)[C@H](CC#N)C=C2C)CC1 | 46.32% |
| O=C(N[C@H]1CN2CCC1CC2)c1cc(Cn2cnc3ccccc32)[nH]n1 | 48.93% |

| SMILES | INHIBITION |
| --- | --- |
| O=C(CCc1cn[nH]c1)N1CCC(C2CCN(c3ncccn3)CC2)C1 (centres undefined) | 45.48% |
| CSc1nc(C)cc(N2CCC(c3ncc[nH]3)CC2)n1 | -69.92% |
| CCCS(=O)(=O)N1CCN(c2cc(-n3cnc(C)c3C)nc(C)n2)CC1 | 35.54% |
| O=C(N1CCCC1)N1CCc2c(CNc3ncccn3)cncc2C1 | 34.98% |
| Cc1cc(=O)[nH]cc1C(=O)N1Cc2ccccc2N(C)CC1C (centres undefined) | 47.59% |
| Cc1cc(CN2CC[C@H]3[C@H]2CCN3S(C)(=O)=O)oc1C | -12.98% |
| O=C(O)COCC(=O)NC1CC2(CCCCC2)Oc2ccccc21 (centres undefined) | 13.22% |
| CCC[C@H]1CN(Cc2cc(C#N)n(C)c2C)C[C@@H]1N(C)C | 51.4% |
| COc1ccc(C(=O)NCCCNc2ncccn2)cc1F | 5.28% |
| O=C(O)c1cc(S(=O)(=O)Nc2cc(F)ccc2F)cc2c1OCCO2 | -41.21% |
| Cc1ccc(O)c(CNCC2CCCN2c2cccnn2)n1 (centres undefined) | 24.88% |
| O=C1N(Cc2ccccc2F)CCCC12CCN(C1CCSCC1)C2 (centres undefined) | 11.26% |
| O=C(Cn1nc(-c2ccc(F)cc2)oc1=O)NCCc1ccccc1 | 20.57% |
| CCc1ccc(CN(C)c2cc(COC)nc3ccnn23)cc1 | 14.96% |
| CC(C)N(CCO)C(=O)C1CCC(=O)N(CCc2cccc(F)c2)C1 (centres undefined) | 66.74% |
| O=C(NCc1ccco1)N1CCN(Cc2ccc3c(c2)CCO3)CC1 | 9.17% |
| COc1cc(N2CCC3(CCN(Cc4nccs4)CC3)C2)ncn1 | 7.71% |
| Cc1cnc2c(S(=O)(=O)NCC3CCN(C4CC4)C3)cccc2c1 (centres undefined) | 51.21% |
| NC(=O)c1ccc(CN2CCC(N3CCCC3)CC2)cc1 | -29.69% |
| COCCN1CCc2ncnc(-c3ccccc3)c2CC1 | 39.44% |
| CC(C(=O)Nc1ccc(N2CCCCC2)nc1)n1ccnc1 (centres undefined) | -34.5% |
| CC(C)c1n[nH]c(C(=O)Nc2ccccn2)c1Br | 78.42% |
| COc1cc(CNCC(C)O)cc(Cl)c1OCc1ccc(C)cc1 (centres undefined) | 44.51% |

| SMILES | INHIBITION |
| --- | --- |
| CCOC(=O)N1CCN(c2nc(NCCCO)c3ccccc3n2)CC1 | 7.14% |
| CC1CN(Cc2noc(C3CC3)n2)CCN1Cc1noc(C2CC2)n1 (centres undefined) | 33.82% |
| CCN1CCN(C2CCN(C(C(N)=O)c3ccccc3)CC2)C1=O (centres undefined) | -42.16% |
| Cc1noc(C)c1CN1CCc2ncnc(-c3ccoc3)c2CC1 | -15.88% |
| Cc1csc(C2CCCN(C(=O)c3cnn4ccc(C)nc34)C2)n1 (centres undefined) | 14.96% |
| Cc1n[nH]c(C)c1CCC(=O)NCC1CCOc2ccccc2C1 (centres undefined) | 49.02% |
| CN(Cc1nc2ccccc2s1)C1CCCN(c2cccnn2)C1 (centres undefined) | 29.39% |
| c1ccc2oc(CCCN3CCOC(Cn4cncn4)C3)nc2c1 (centres undefined) | 53.11% |
| CN(CC(=O)NC(C)(C)C)Cc1nc(-c2ccccc2)c[nH]1 | -20.91% |
| CCc1cnc(NC2CCc3c(ccc(=O)n3C)C2)nc1 (centres undefined) | -17.39% |
| CCCc1nnsc1C(=O)N1CCN(CC(C)O)CC1 (centres undefined) | -47.97% |
| CCC(CO)N(Cc1ccc(C(=O)O)cc1)Cc1ccsc1 (centres undefined) | 2.17% |
| Cc1cc(C)n(-c2ccc(N3CCC4(CC3)OCC(C)O4)nc2)n1 (centres undefined) | -11.55% |
| CCN1CC2(CCOCC2)c2cc(NS(=O)(=O)CC)ccc21 | 16.33% |
| CSCCN(C)Cc1ccc(F)cc1C#N | -63.41% |
| CCn1ccc2ccnc(CC3CN(C(=O)Cn4ccnc4C)C3)c21 | 2.78% |
| COc1ccccc1CC(=O)N1CCN(Cc2ccco2)C[C@@H]1C | 4.19% |
| CCc1cc(=O)n(CC(=O)NCC2CCCO2)c(-c2cccc(F)c2)n1 (centres undefined) | 23.65% |
| Cn1cc(C(=O)N2CCOc3ccccc32)ccc1=O | -31.6% |
| CS(=O)(=O)N1CCCC1c1ccnc2nccn12 (centres undefined) | 12.35% |
| O=C(NC1CC1)c1cc(Cl)ccc1-n1cnnn1 | -14% |
| NCC1CCC(C(NC(=O)c2ccccn2)c2ccccn2)CC1 (centres undefined) | 8.1% |
| COc1ccccc1C1CCCN1CC(=O)N1CCC(C(N)=O)CC1 (centres undefined) | 50.32% |

— ChEMBL document CHEMBL4513216, “Probing the Open Global Health Chemical Diversity Library for Multistage-Active Starting Points for Next-Generation Antimalarials” (ACS Infect Dis, 2020)
